Measured values as given in PubChem BioAssay.
The source made the active and inactive calls.

Assay: S. pombe growth modifiers, basal conditions – strain 972, OD600, 24 h, no modulator, primary screen (AID 1090);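 note: basal condition with compound alone and no growth modifier present; test concentration not given here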
Conditions: S. pombe 972 growth, higher = more signal, called active from +8 up or from −8 down

z-score, active:
C#CCN(Cc1ccccc1Br)[C@H](/C=C/c1ccccc1)[C@@H](O)Cc1ccccc1 -12.7

z-score, inactive:
COCC(=C=CC[C@H](O)c1ccc(OCCO)cc1)CCO -0.406
CCOC(=O)C[C@H]1[C@H](OC(=O)Cc2ccc3c(c2)OCO3)[C@@H](NC(=O)c2ccc3ccccc3n2)c2cc(OCCCO)ccc2N1C(=O)c1ccccc1 -0.931
COc1ccc([Si](C)(C)[C@@H]2[C@@H](CC(=O)N3CCC[C@H]3CO)O[C@]3(C(=O)N(Cc4cccc(N5C(=O)COc6ccccc65)c4)c4ccccc43)[C@H]2C)cc1 -0.185
COc1ccc(CCNC(=O)[C@@H]2c3ccccc3C(=O)N(C3CCCCC3)[C@H]2c2ccc(CO)cc2)cc1 -0.838
NCCCCCNC(=O)[C@@H]1C[C@@H]2C(=O)N[C@@H](CCCCN)C(=O)N2[C@@H]1c1ccc(O)cc1 1.91
NC(=O)[C@H]1[C@@H]2C(=O)O[C@@H](c3ccccc3)[C@@H](c3ccccc3)N2[C@@H](c2ccc(OCCO)cc2)[C@]12C(=O)Nc1ccc(C#CCCO)cc12 0.547
CCCCC(O)C1C=CC2C(=O)N(C)C(=O)C2N1N(c1ccccc1)c1ccccc1 (stereo unspecified) 0.483
CCCC[C@@H](O)C1=C(COC)C[C@H]2C(=O)N(C)C(=O)[C@H]2[C@H]1CO -1.77
C=C(COC)/C(=C/C[C@H](OC(=O)c1ccncc1)c1ccccc1OCCO)c1cc(C(=O)OC)ccc1OC -0.925
COC(=O)C1(CC(C)C)C=C2C(=C(c3ccccc3)C(=O)C2C)CN1 (stereo unspecified) 0.424
CCOc1cc(C(O)C2C=CC3C(=O)NC(=O)C3N2Nc2ccc(Cl)cc2Cl)ccc1O (stereo unspecified) -1.29
Cc1ccc(S[C@]2(C(=O)NC(C)C)CC(=O)N(Cc3cc(C(F)(F)F)cc(C(F)(F)F)c3)[C@@H]2c2ccc(CO)cc2)cc1 -1.03
CCCCCCCCCC(O)C1C=CC2C(=O)N(c3ccccc3)C(=O)C2N1Nc1cc(OC)c(OC)c(OC)c1 (stereo unspecified) 0.441
COc1cc(C(O)C2C=CC3C(=O)N(C)C(=O)C3N2Nc2ccccc2)cc(OC)c1OC (stereo unspecified) -0.549
CCOC(=O)C1=C[C@@H](C(C)C)N(S(=O)(=O)c2ccc(C)cc2)[C@H]1c1ccc(C(F)(F)F)cc1 1.5
CC(C)C(CO)N1C(=O)[C@@H]2C3C(=O)OCCC/C=C\[C@H]3OC23C=CCN(c2ccc4ccccc4c2)C(=O)[C@@H]13 (stereo partly specified) -1.45
CCCCN1CC=CC23O[C@@H]4/C=C\CCCOC(=O)C4[C@H]2C(=O)N(CCO)[C@@H]3C1=O (stereo partly specified) -0.0784
CC(C)C(CO)N1C(=O)[C@@H]2C3C(=O)OCCC/C=C\[C@H]3OC23C=CCN(Cn2nnc4ccccc42)C(=O)[C@@H]13 (stereo partly specified) -0.299
C=CC[C@@]1(C(=O)NCCCOC)N=C(c2ccc(OCCCO)cc2)O[C@@H]1c1ccccc1N=[N+]=[N-] 0.561
C=CCNC(=O)[C@@H]1[C@H]2C(=O)O[C@H](c3ccccc3)[C@H](c3ccccc3)N2[C@H](c2ccccc2OCCO)[C@@]12C(=O)N(C(=O)OCCOC)c1ccc(C#CC3(O)CCCCCC3)cc12 -0.0365
COCCOC(=O)N1C(=O)[C@@]2(c3cc(C#CCC(C(=O)OC)C(=O)OC)ccc31)[C@H](c1ccc(OCCO)cc1)N1[C@H](c3ccccc3)[C@H](c3ccccc3)OC(=O)[C@H]1[C@@H]2C(=O)N1CCc2cc(OC)c(OC)cc2C1 2
C=CCN1C(=O)[C@]2(CCC(=O)OC(C)(C)C)N=C(c3ccc(OCCCO)cc3)O[C@@H]2c2ccccc21 -1.56
O=C1N(CCS(=O)(=O)c2ccccc2)c2ccccc2[C@H]2OC(c3ccc(OCCCO)cc3)=N[C@@]12Cc1ccccc1 -0.0472
COCCOC(=O)N1C(=O)[C@@]2(c3cc(C#CC4(O)CCCCCC4)ccc31)[C@H](c1ccc(O)cc1)N1[C@H](c3ccccc3)[C@H](c3ccccc3)OC(=O)[C@H]1[C@@H]2C(=O)N1CCN(c2ncccn2)CC1 -0.247
CO[C@H]1O[C@H](CO)[C@@H](OC(=O)Nc2ccccc2)[C@H](OC(=O)c2cc3ccccc3[nH]2)[C@H]1OC(=O)c1cc2ccccc2[nH]1 -0.562
